# Assay results: publication PMC4336329 (PLoS ONE, 2015)
# The whole screen tested about 310,000 compounds, of which about 14,000 (4.5%) showed an effect of 50% or more. Effects have a minus sign here. The sample as a whole holds a higher share of strong results than the screen did.
# Target: human ether-à-go-go-related gene (hERG) potassium channel (human, UniProt Q12809)
# Assay: primary screen, population patch clamp on CHO cells stably expressing hERG; higher = less effect of the substance
# 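Also: peak tail current of the secondary pulse compared with the same well before compound.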
# Chain of human ether-à-go-go-related gene (hERG) potassium channel (Q12809 whole entry, looked up): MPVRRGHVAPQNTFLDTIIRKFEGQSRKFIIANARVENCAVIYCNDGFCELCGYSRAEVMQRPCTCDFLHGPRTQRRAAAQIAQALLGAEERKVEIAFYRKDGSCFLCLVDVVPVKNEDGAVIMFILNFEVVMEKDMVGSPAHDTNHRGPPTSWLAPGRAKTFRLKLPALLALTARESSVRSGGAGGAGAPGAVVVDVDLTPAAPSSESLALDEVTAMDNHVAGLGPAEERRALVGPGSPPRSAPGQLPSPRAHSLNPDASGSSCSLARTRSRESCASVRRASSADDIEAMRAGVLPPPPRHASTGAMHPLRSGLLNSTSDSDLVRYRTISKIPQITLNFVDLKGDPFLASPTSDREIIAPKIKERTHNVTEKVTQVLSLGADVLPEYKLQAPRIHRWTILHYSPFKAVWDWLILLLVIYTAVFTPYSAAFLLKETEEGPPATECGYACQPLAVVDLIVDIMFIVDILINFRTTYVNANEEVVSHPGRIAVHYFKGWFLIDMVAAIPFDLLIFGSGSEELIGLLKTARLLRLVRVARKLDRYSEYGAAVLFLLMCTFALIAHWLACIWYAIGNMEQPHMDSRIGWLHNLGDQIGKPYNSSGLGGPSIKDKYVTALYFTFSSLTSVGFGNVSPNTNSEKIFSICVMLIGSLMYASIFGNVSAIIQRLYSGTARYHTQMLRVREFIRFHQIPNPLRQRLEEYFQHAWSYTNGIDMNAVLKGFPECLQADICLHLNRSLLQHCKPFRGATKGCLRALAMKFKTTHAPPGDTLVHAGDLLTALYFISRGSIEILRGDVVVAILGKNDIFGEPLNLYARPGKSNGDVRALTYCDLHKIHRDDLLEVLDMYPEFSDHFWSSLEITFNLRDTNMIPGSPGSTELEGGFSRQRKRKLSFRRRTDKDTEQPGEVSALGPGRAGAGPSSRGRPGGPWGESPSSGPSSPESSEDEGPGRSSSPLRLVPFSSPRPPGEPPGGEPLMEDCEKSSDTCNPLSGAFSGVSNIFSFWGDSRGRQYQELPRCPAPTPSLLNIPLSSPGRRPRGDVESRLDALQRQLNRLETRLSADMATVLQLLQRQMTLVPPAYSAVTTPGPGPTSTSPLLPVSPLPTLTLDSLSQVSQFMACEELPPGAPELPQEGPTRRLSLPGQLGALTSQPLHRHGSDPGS
row,Compound,"hERG current change (%, negative = inhibition) at 10uM [%]"
1,COC(=O)c1ccc(COc2ccc(Cl)cc2)o1,2.11
2,O=C(Cn1nc(Cc2cccnc2)c2ccccc2c1=O)N1CCN(c2ccccn2)CC1,-23.1
3,CCCc1c(C(=O)Nc2ccc(F)cc2)cnn1-c1ccccc1,12.5
4,O=C(Nc1cccc(-c2nnc(-c3ccccc3)o2)c1)C1CC1,-19.3
5,Cc1ccc2cc3cc(C(=O)NCCCN4CCCC4=O)oc3nc2c1,2.4
6,CC(C)c1ccc(Nc2nc(Cl)nc(Cl)n2)cc1,19.1
7,Cc1ccccc1N1CCN(CC(=O)NCc2ccc(Cl)cc2)CC1,-27
8,S=C(Nc1ccccc1Cl)N(Cc1cccnc1)Cc1ccco1,-4.94
9,CN1CCN(c2nc3c(c(=O)n(C)c(=O)n3C)n2Cc2ccc(Cl)cc2)CC1,-39.5
10,O=C(Cc1ccc(F)cc1)NCCS(=O)(=O)N1CCN(c2cccc(Cl)c2)CC1,-16.2
11,O=C(Nc1cccnc1)c1cc(-c2ccccc2)on1,5.06
12,COc1ccc(OCCOc2ccc(/C=C3\C(=N)N4N=C(C)SC4=NC3=O)cc2)cc1,6.54
13,O=C(COc1ccccc1Br)N1CCN(C(=O)c2cccs2)CC1,-32.2
14,Clc1ccc(-c2c[n+](Cc3ccc(Br)cc3)c3n2CCCCC3)cc1.[Br-],-66.4
15,NC(=O)Cn1cc(C(=O)C(=O)N2CCOCC2)c2ccccc21,1.6
16,Cc1oc(-c2cccc(C(F)(F)F)c2)nc1CN1CCOCC1,-3.32
17,CCN1CCCC1CNC(=O)C(=O)NC(C)c1ccccc1 (stereo not drawn),13
18,O=C(Nc1cccc(-c2nnc(-c3ccccc3)o2)c1)C1CCCO1 (stereo not drawn),-66.5
19,O=C1CCc2cc(S(=O)(=O)NCCCC(=O)N3CCN(Cc4ccc5c(c4)OCO5)CC3)ccc2N1,-0.149
20,c1ccc(-n2nnnc2CN2CCOCC2)cc1,14.8
21,O=[N+]([O-])c1ccc2c(c1)C(N1CCOCC1)/C(=C/COc1ccc(F)cc1)O2 (stereo not drawn),-26

row,Compound,"hERG current change (%, negative = inhibition) at 10uM [%]"
1,COc1ccc(NC(=O)c2cc(OC)c(OC)c(OC)c2)cc1S(=O)(=O)N1CCCCC1,15.5
2,CN1/C(=C\C=C(C#N)C#N)C(C)(C)c2ccccc21,11.5
3,CCN(Cc1ccccc1)S(=O)(=O)c1ccc(C(=O)N(CCCN(C)C)c2nc3c(C)c(C)ccc3s2)cc1.Cl,-3.58
4,O=C(NCCN1CCOCC1)/C(=C/c1ccc(Cl)cc1)NC(=O)c1ccccc1,-76.5
5,O=C(O)c1ccc2ccccc2c1O.OCc1cc(C(O)CNCCCCCCOCCCCc2ccccc2)ccc1O (stereo not drawn),-45.5
6,COc1ccccc1C(=O)N1CCN(c2cccc(Cl)c2)CC1,0.406
7,Cc1cc2oc(C(=O)Nc3c(C)n(C)n(-c4ccccc4)c3=O)c(C)c2cc1Cl,-72.2
8,Cc1cccc(C(=O)NC2CC3CCCC(C2)N3Cc2ccccc2)c1 (stereo not drawn),-40.9
9,CCN(CC)CCNC(C(=O)Nc1cc(C(F)(F)F)ccc1Cl)c1ccccc1 (stereo not drawn),-76.4
10,CCOC(=O)c1cc(-c2ccccc2)nn1CC1CC(c2cccc([N+](=O)[O-])c2)=NO1 (stereo not drawn),-24.2
11,CN(CC(=O)Nc1ccc(Cl)c(Cl)c1)C(=O)CC1OC(=O)c2ccccc21 (stereo not drawn),-70.3
12,CCOC(=O)N1CCN(CC(=O)Nc2cccc(Br)c2)CC1,-18.9
13,c1ccc2[nH]c(NCCCN3CCOCC3)nc2c1,-6.61
14,COC(=O)/C(=C/N(C)C)C(=O)N1CCN(c2ccc(Cl)c(Cl)c2)CC1,-25
15,COCCn1c(SC(C)C(=O)NCC2CCCO2)nc2sc3c(c2c1=O)CCC3 (stereo not drawn),-8.18
16,COc1ccc(C(=O)Nc2nnc(S(=O)(=O)N3CCCCCC3)s2)cc1OC,-0.855
17,CCOc1ccc(NC(=O)c2ccc3[nH]c(=O)c(=O)[nH]c3c2)cc1,16.8
18,Cn1c(=O)c2c(nc(OCc3ccccc3)n2C)n(C)c1=O,4.72
19,COC(=O)c1ccc(COC(=O)C2CCN(S(=O)(=O)c3c(Cl)cccc3Cl)CC2)o1,-7.62
20,COc1ccc(Cc2nnc(NC(=O)C(C)C)s2)cc1,11.2
21,COc1cccc(-c2nnc(SCC(=O)NCc3ccc4c(c3)OCO4)n2Cc2ccco2)c1,-49.7
